Data taken from PubChem BioAssay (NCATS).
Several values for one entry are separate records, joined by “and”; a condition that tells them apart may be missing. Equal values may be shown once. Inconclusive results are not listed. Activity calls are given as the source filed them. Unless noted, calls follow the shape of the dose curve; as a rule, active = well fitted curve in the direction sought with a large enough effect; inconclusive = small, poorly fitted or top-dose-only effect, or another doubt; inactive = no such curve, though single readings can be large; an effect the other way counts as inactive or inconclusive.

How the values were obtained:
[1] = tested on: Zika virus NS2B-NS3 protease; assay: Primary screen GU AMC qHTS for Zika virus inhibitors (AID 1347154);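 also: 0% = no-inhibitor control and -100% = no-enzyme control; nearly all actives have a fitted effect of over 70% in size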
Procedure, shortened: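 Fluorogenic AMC-substrate cleavage by noncovalent NS2B-NS3 protease complex (25 nM, pH 8.0 Tris buffer with Tween 20) followed for 15 minutes at room temperature (~20% conversion). Percent inhibition from ex340/em450 signal change, fitted by 4-parameter Hill equation.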

[2] = Primary qHTS for inhibitors of nuclear receptor binding SET domain protein 2 (NSD2) in an isogenic RCH-ACV NSD2 p.E1099K mutant (9B) (AID 1645876); also: potency is read from the fitted curve at half-maximal effect; nearly all actives have a fitted effect of over 70% in size
[3] = Primary qHTS for inhibitors of nuclear receptor binding SET domain protein 2 (NSD2) in an RCH-ACV wild type WT cells (2C) (AID 1645877); also: potency is read from the fitted curve at half-maximal effect; nearly all actives have a fitted effect of over 70% in size
[4] = target: Glutathione peroxidase 1 (Homo sapiens) (UniProt P07203); assay: Primary qHTS Assay for Inhibitors of Recombinant Selenoprotein Glutathione Peroxidase 1 (GPX1) (AID 1845191); also: nearly all actives have a fitted effect of over 65% in size
Sequence of Glutathione peroxidase 1 (Homo sapiens) (P07203 whole entry, looked up): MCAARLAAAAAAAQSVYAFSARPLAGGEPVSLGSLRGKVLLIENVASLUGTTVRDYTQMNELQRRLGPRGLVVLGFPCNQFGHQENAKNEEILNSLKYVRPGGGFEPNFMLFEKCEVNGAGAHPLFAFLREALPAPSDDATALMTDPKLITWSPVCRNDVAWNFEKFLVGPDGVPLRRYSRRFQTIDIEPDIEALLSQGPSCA
Procedure, shortened: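 NADPH consumption tracked by fluorescence at 340/450 nm between t=0 and t=15 min, room temperature. Final mix: 10 nM GPX1, 100 nM glutathione reductase, 1 mM GSH, 0.5 mM NADPH, 0.5 mM cumene hydroperoxide, 0.01% BSA; 30 min compound–enzyme preincubation.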

[5] = AP1 Signaling Pathway (AID 357; active = well fitted curve in either direction with a large enough effect, not every such curve was filed as active;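 also: ME-180 reporter cells stimulated with EGF at its EC50 level; % is scaled to controls: 0 for no effect and ±100 for the full control effect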); details: ME-180 AP-1-bla reporter, EGF-induced, beta-lactamase ratio, 5 h
Procedure, shortened: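 A ratiometric CCF4 readout (405 nm excitation; 460 and 530 nm emission) quantified AP-1-driven beta-lactamase in ME-180 cells after 5 h with compound and EC50 EGF; AC50 values were derived for activators and inhibitors.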

[6] = target: Cytochrome P450 1A2 (Homo sapiens) (UniProt P05177); assay: p450-cyp1a2 (AID 410; calls by dose curve;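 also: -100% = full effect of reference inhibitor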)
Sequence of Cytochrome P450 1A2 (Homo sapiens) (P05177 whole entry, looked up): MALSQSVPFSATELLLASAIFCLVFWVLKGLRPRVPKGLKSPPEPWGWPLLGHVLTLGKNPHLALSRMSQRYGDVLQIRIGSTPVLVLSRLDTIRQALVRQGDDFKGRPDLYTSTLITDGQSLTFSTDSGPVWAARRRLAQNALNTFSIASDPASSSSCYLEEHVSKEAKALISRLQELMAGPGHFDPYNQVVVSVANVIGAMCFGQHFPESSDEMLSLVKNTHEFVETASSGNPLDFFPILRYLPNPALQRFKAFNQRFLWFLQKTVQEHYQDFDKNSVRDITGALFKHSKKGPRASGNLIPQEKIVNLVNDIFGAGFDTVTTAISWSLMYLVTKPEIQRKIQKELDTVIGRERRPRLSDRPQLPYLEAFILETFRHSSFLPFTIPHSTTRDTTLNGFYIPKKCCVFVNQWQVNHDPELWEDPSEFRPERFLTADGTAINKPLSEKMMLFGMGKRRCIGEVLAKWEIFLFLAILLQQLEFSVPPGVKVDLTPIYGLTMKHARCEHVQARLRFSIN
Procedure, shortened: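 Luminescent demethylation readout: Luciferin-ME (100uM, equal to Km) turned over by 20nM CYP1A2 for 60 min at room temperature after NADPH regeneration addition, following 10 min compound preincubation. Normalization used 57 uM furafylline as full inhibition.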

[7] = NFAT Signaling Pathway (AID 444; active = well fitted curve in either direction with a large enough effect, not every such curve was filed as active;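 also: carbachol stimulus at about its EC50 of 1 µM final; % is scaled to controls: 0 for no effect and ±100 for the full control effect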); details: Jurkat NFAT-bla M1, carbachol, beta-lactamase ratio, 5 h
Procedure, shortened: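 Read-out: CCF4 FRET ratio (460 nm/530 nm) after 1 h RT dye loading, used for %activity and AC50 from titration series. Cells: Jurkat NFAT-β-lactamase/M1 line, treated with compound plus 1 uM carbachol for 5 h, 37 °C.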

[8] = Stat Signaling Pathway (AID 446; active = well fitted curve in either direction with a large enough effect, not every such curve was filed as active;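 also: ME-180 cervical cancer cells given 40 pM IL-6 alongside compound; SIE-controlled beta-lactamase reporter measured as 460/530 nm FRET emission ratio; % is scaled to controls: 0 for no effect and ±100 for the full control effect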); details: ME-180 (cervical carcinoma) SIE beta-lactamase reporter, IL-6 stimulated, 5 h
Procedure, shortened: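 Compound effects on IL-6-induced STAT reporter activity were measured in ME-180 cells. After overnight culture, cells were co-treated with 40 pM IL-6 for 5 hrs before beta-lactamase substrate loading at room temperature.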

[9] = target: Mitogen-activated protein kinase 10 (Mus musculus) (UniProt Q61831); assay: JNK3 AlphaScreen Assay (AID 530; active = well fitted curve in either direction with a large enough effect, not every such curve was filed as active;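 also: kinase came from lysate of stimulated human HepG2 cells; signal reports phosphorylation of biotinylated GST-cJun 1-79 at Ser73 with 10 µM ATP; % is scaled to controls: 0 for no effect and ±100 for the full control effect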)
Procedure, shortened: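 qHTS titrations with 15 min compound pre-incubation before adding ATP (10 uM final). Read-out: AlphaScreen of Ser73-phosphorylated biotin-GST-cJun using HepG2 lysate JNK3 activated by IL-1β and TNFα.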

[10] = target: 3',5'-cyclic-AMP phosphodiesterase 4B (Homo sapiens) (UniProt Q07343); assay: qHTS Assay for Inhibitors of PDE-IV (AID 607; active = well fitted activation curve with a large enough effect in the main read-out, with a control signal flat, not every such curve was filed as active; also: % of control where 0% means no effect)
Sequence of 3',5'-cyclic-AMP phosphodiesterase 4B (Homo sapiens) (Q07343 whole entry, looked up): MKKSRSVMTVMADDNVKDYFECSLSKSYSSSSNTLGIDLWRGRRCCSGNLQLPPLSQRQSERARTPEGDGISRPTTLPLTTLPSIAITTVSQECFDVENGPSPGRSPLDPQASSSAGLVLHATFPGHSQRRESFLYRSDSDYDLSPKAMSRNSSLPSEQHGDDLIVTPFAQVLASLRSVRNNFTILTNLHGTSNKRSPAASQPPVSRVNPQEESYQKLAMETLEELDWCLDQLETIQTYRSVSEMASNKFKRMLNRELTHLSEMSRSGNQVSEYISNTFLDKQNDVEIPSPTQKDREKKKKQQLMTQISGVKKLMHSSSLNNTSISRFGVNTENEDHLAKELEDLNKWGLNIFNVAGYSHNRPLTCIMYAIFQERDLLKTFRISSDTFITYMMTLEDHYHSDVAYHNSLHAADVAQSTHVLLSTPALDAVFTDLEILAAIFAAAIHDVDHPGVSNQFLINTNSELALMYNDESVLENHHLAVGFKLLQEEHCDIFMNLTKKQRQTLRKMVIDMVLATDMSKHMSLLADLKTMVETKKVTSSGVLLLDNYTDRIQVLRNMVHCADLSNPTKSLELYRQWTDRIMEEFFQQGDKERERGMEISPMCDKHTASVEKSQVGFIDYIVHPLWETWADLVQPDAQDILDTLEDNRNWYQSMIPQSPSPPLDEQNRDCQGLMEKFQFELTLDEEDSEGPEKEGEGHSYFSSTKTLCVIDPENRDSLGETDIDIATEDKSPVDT
Procedure, shortened: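 ACTOne HEK293 cells carry a modified cAMP-gated CNG channel and express endogenous PDE4; plated 1000 cells/well, compounds up to 22.9 uM final. Membrane-potential dye fluorescence (ex 535/em 590) was read; parental cells received 10 uM forskolin + 100 uM RO 20-1724.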

[11] = target: Guanine nucleotide-binding protein G(i) subunit alpha-1 (Homo sapiens) (UniProt P63096); assay: qHTS Assay for Inhibitors of RGS12 GoLoco Motif Activity (Green Fluorophore) (AID 879);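 also: 0% = labeled peptide with Gαi1 and full inhibition = labeled peptide alone without protein; negative values mean loss of peptide binding seen as reduced polarization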
Sequence of Guanine nucleotide-binding protein G(i) subunit alpha-1 (Homo sapiens) (P63096 whole entry, looked up): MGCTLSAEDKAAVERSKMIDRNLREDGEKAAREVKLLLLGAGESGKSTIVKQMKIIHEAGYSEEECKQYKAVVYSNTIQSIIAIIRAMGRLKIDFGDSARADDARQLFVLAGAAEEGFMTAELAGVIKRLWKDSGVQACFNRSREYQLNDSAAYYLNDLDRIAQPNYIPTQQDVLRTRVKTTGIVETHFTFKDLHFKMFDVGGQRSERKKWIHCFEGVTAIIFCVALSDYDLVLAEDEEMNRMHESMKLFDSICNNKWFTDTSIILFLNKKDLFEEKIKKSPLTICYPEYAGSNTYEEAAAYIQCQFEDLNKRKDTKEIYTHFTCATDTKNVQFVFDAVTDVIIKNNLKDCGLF
Procedure, shortened: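 A drop in FITC polarization marked displacement of the FITC-tagged RGS12 GoLoco peptide (10 nM) from Gαi1 (50 nM). Compounds were incubated 10 min at room temperature in Tris pH 7.5 buffer containing 150 mM NaCl, 0.1 mM GDP and 0.05% NP40; unlabeled peptide titration served as control.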

[12] = target: Cytochrome P450 2D6 (Homo sapiens) (UniProt P10635); assay: qHTS Assay for Inhibitors and Substrates of Cytochrome P450 2D6 (AID 891); also: potency is read from the fitted curve at half-maximal effect; nearly all actives have a fitted effect of over 60% in size
Sequence of Cytochrome P450 2D6 (Homo sapiens) (P10635 whole entry, looked up): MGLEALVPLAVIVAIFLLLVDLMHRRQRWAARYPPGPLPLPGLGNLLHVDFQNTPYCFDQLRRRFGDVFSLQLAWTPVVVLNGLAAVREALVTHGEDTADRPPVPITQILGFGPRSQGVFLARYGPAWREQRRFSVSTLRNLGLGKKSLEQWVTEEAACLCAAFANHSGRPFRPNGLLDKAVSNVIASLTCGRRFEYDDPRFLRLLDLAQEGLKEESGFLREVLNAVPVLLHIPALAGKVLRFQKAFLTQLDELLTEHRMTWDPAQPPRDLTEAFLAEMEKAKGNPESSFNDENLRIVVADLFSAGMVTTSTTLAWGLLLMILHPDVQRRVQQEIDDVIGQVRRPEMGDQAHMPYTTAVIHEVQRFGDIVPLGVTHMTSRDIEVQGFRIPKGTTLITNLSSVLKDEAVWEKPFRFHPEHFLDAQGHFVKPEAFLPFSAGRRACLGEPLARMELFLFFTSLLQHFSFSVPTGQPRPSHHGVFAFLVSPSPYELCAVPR
Procedure, shortened: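 Luminescent read-out of luciferin formed by 5 nM human CYP2D6 demethylating 30 uM Luciferin-ME EGE (Km level) over 60 min at room temperature after NADPH regeneration addition. Data normalized to full inhibition by 1.43 uM quinidine.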

[13] = qHTS Assay for Identification of Small Molecule Antagonists for NFkB Signaling Pathway (AID 895; active = well fitted inhibition curve with a large enough effect in the signal ratio, with a control signal flat, not every such curve was filed as active; the % refers to the signal ratio; also: % is scaled to controls: 0 for no effect and ±100 for the full control effect)
Procedure, shortened: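 Beta-lactamase reporter read-out (460 and 530 nm emission ratio, 405 nm excitation, 2 hrs substrate loading RT) after 5 hr stimulation with 10 pM TNF alpha in compound-treated NFkB-bla ME-180 cells in low-serum medium.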

[14] = target: Cytochrome P450 2C19 (Homo sapiens) (UniProt P33261); assay: qHTS Assay for Inhibitors and Substrates of Cytochrome P450 2C19 (AID 899); also: % is scaled to controls: 0 for no effect and ±100 for the full control effect; nearly all actives have a fitted effect of over 60% in size
Sequence of Cytochrome P450 2C19 (Homo sapiens) (P33261 whole entry, looked up): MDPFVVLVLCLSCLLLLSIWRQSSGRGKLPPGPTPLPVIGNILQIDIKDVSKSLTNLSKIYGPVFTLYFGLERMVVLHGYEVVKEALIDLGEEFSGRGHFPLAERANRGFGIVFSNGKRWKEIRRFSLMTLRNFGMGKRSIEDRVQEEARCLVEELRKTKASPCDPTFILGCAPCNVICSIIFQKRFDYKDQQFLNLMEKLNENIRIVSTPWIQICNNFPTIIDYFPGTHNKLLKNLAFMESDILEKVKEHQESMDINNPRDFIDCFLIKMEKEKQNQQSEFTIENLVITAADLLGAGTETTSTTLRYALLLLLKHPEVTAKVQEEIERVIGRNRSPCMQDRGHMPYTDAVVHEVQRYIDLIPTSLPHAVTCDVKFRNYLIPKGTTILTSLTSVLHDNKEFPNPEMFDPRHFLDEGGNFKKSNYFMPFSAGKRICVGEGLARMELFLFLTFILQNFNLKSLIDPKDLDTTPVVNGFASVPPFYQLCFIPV
Procedure, shortened: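 5nM enzyme + 10uM Luciferin-H EGE (=KM), 50mM KPO4; cpd pin-transferred, 10 min 37C; NADPH regen, 60 min 37C; stopped w/ luciferin detection reagent, 20 min; luminescence. Normalized to 57uM ketoconazole (AC100).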

[15] = qHTS Assay for Identification of Small Molecule Agonists for Thrombopoietin (TPO) Signaling Pathway (AID 917); also: % is scaled to controls: 0 for no effect and ±100 for the full control effect
Procedure, shortened: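 Cell-based luciferase reporter screen. Mouse Ba/F3 line stably expressing human TPO receptor; IL-3 removed overnight before plating. Co-treatment with compound and EC50 TPO (26 pM), 24 hrs at 37 C, then luminescence.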

[16] = target: Pyruvate kinase (Leishmania mexicana) (UniProt Q27686); assay: qHTS Validation Assay for Inhibitors of Leishmania Mexicana Pyruvate Kinase (AID 945);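 also: 0% = DMSO only neutral control wells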
Sequence of Pyruvate kinase (Leishmania mexicana) (Q27686 2-499 E452W): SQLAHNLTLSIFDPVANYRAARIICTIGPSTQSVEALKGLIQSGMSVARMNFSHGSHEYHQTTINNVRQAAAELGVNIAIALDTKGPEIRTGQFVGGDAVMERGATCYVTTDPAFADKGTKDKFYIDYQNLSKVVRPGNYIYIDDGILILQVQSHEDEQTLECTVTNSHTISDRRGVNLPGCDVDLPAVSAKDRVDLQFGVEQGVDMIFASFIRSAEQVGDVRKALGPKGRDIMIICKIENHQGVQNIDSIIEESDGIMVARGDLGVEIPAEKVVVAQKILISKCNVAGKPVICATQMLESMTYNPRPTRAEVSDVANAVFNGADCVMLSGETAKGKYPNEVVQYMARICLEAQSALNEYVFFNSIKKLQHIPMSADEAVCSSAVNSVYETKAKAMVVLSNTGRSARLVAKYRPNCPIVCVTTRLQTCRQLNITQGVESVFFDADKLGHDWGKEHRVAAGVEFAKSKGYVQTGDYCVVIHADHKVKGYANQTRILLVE
Procedure, shortened: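 Luminescent ATP detection (PKLight) after a 1 h room-temperature reaction of 0.2 nM LmPYK E451W mutant with 0.5 mM PEP and 0.1 mM ADP at pH 7.2. Activity is normalized to DMSO-only control wells.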

[17] = target: Alpha-galactosidase A (Homo sapiens) (UniProt P06280); assay: Counterscreen for Glucocerebrosidase Inhibitors: qHTS Assay for Human alpha-Galactosidase at pH 4.5 (AID 992); also: 0% is about no effect
Sequence of Alpha-galactosidase A (Homo sapiens) (P06280 whole entry, looked up): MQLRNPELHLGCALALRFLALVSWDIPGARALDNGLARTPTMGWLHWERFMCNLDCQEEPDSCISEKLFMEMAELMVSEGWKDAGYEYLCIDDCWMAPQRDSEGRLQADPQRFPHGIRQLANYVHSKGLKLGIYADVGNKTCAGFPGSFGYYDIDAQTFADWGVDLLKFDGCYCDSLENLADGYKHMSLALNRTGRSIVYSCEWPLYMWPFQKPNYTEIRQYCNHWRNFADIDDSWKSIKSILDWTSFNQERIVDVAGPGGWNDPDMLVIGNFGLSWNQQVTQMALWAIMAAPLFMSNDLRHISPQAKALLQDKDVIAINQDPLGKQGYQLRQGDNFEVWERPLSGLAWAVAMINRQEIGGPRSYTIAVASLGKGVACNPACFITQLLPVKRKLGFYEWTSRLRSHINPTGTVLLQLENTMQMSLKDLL
Procedure, shortened: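 Citrate buffer pH 4.5, Tween-20 0.005%. Enzyme 2 nM, substrate 80 uM, 20 min RT. Stop pH 10. Fluorescence Ex 365/Em 440. AC50 by Hill fit.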

[18] = target: alpha-glucosidase (Oryza sativa, rice) (UniProt Q653V4); assay: Counterscreen for Glucocerebrosidase Inhibitors: qHTS Assay for Rice alpha-Glucosidase at pH 5.0 (AID 997);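 also: 0% = full activity with enzyme and -100% = basal without enzyme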
Procedure, shortened: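 Endpoint fluorogenic assay at pH 5.0: compounds (0.7 nM to 77 uM) titrated against 4 nM rice enzyme and 400 uM 4-MU-alpha-glucoside for 20 min at room temperature; NaOH/glycine stop, read ex 365/em 440 nm, Hill-fitted AC50.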

[19] = target: DNA dC->dU-editing enzyme APOBEC-3G (Homo sapiens) (UniProt Q9HC16); assay: qHTS for inhibitors of Vif-A3G interactions: Validation (AID 588379); also: 0% is about no effect
Sequence of DNA dC->dU-editing enzyme APOBEC-3G (Homo sapiens) (Q9HC16 whole entry, looked up): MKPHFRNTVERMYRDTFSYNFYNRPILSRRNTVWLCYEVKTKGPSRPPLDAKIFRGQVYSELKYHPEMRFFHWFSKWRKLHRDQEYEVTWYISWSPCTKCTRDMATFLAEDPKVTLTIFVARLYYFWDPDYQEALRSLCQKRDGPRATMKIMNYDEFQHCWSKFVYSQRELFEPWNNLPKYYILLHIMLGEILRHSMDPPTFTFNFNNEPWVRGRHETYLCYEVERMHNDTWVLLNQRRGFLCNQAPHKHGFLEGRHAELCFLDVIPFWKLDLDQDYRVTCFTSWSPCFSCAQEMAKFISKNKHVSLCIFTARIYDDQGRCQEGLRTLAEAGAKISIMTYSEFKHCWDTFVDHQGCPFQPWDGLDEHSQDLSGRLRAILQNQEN
Procedure, shortened: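 Yellow fluorescence (Ex 488, Em 500-530) of Vif-coexpressing HeLa A3G-eYFP cells, scanned by Acumen cytometer, reports blocked A3G degradation. Cells plated at 700/well overnight at 37 deg C before compound addition, then a further overnight compound incubation at 37 deg C.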

Cc1cc(F)c(Nc2ncnc3cc(OCc4ccccc4)ccc23)cc1O
inactive: Potency [1] | Potency [4]
active: Potency [2] 3.66 µM | Potency [3] 3.26 µM

CNC(=O)Oc1ccc2c(c1)[C@@]1(C)CCN(C)[C@@H]1N2C
active: Potency [12] 1.26 µM and 79.4 nM and 251 nM
inactive: activity change, negative = inhibition ([5]; at 17.2 µM (top of the series)) -5.3% | activity change, negative = inhibition ([5]; at 38 µM (top of the series)) 6.53% | Potency [6] | activity change, negative = inhibition ([7]; at 17.2 µM (top of the series)) -2.84% | activity change, negative = inhibition ([7]; at 38 µM (top of the series)) -3.73% | activity, negative = inhibition ([8]; at 17.2 µM (top of the series)) 5.27% | activity, negative = inhibition ([8]; at 38 µM (top of the series)) -23.2% | Potency [9] | Potency [10] | outcome [11] | Potency [13] | Potency [14] | Potency [15] | Potency [16] | outcome [17] | outcome [18] | Potency [19] | Potency [1]
